This assay can be described thus: mtPTP inhibition via calcium retention, dose response, biochemical, dry powder samples, uHTS hits, Calcium Green-5N (AID 743360). The settings on record: isolated mitochondria, Ca retention capacity.

Unmarked numbers belong to inactive results. Active and inactive are the calls of the source.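 Rule for the calls: active = calcium retention capacity relative to untreated control above about 1.1 ratio (limit read from the data); inactive = the rest.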

Regarding `COc1ccc(Cl)cc1C(=O)Nc1ccccc1`, the CRC/CRC0 ratio at 12.5 uM (higher = more inhibition) is 1.07. Then `COc1ccc(Cl)cc1S(=O)(=O)Nc1ccc(CN2CCN(C)CC2)cc1`, with 1.03; and `COc1ccc(Cl)c(C(=O)Nc2cccc(CN3CCN(C(=O)OC(C)(C)C)CC3)c2)c1`, with 1.04; and `O=C(Nc1ccc(Cl)cc1)c1cc(-c2cccc(O)c2)on1`, with 3.44 (active). With `CC1CCN(CCCC(=O)c2ccc(Br)cc2)CC1` the figure was 1.05; with `O=C(Nc1cc(Cl)cc(Cl)c1)c1cc(-c2cccc(O)c2)on1`, 12.1 (active); with `O=C(Nc1ccc(CN2CCCCC2)cc1)c1cc(OCc2ccccc2)ccc1Cl`, 2.26 (active). Regarding `CC(C)C1CCN(CCCC(=O)c2ccc(Br)cc2)CC1`, the CRC/CRC0 ratio at 12.5 uM (higher = more inhibition) was 1.16 (active). On to `COc1ccc(Cl)cc1C(=O)Nc1ccc(CN2CCOCC2)cc1`, for which the CRC/CRC0 ratio at 12.5 uM (higher = more inhibition) is 1.2 (active). Then `CN1CCN(Cc2ccc(NS(=O)(=O)c3ccc(F)c(Cl)c3)cc2)CC1`, with 1.07; and `COc1ccc(Cl)cc1C(=O)Nc1cccc(CN2CCNCC2)c1`, with 1.52 (active). In the case of `COc1ccc(C(=O)CCN2CCCC(C)C2)cc1` (stereo unspecified), the CRC/CRC0 ratio at 12.5 uM (higher = more inhibition) was 1.07. Take `O=C(Nc1cccc(F)c1)c1cc(-c2cccc(O)c2)on1`: the CRC/CRC0 ratio at 12.5 uM (higher = more inhibition) was 2.24 (active).

For `COc1ccccc1C(=O)Nc1ccc(C(=O)N2CCCCC2)cc1`, the CRC/CRC0 ratio at 12.5 uM (higher = more inhibition) is over 1. `O=C(Nc1ccc(CN2CCCCC2)cc1)c1cccc(Cl)c1`: the CRC/CRC0 ratio at 12.5 uM (higher = more inhibition) is 1.16 (active). As to `COc1ccc(/C=C/C(=O)Nc2cccc(Cl)c2)cc1O`, the CRC/CRC0 ratio at 12.5 uM (higher = more inhibition) was 6.53 (active). With `CCN(C(=O)c1cc(Cl)ccc1OC)c1ccccc1` the figure was over 1; with `COc1ccc(Cl)cc1S(=O)(=O)Nc1ccc(N2CCN(C)CC2)cc1`, 1.03. Then `O=C(Nc1ccc(CN2CCCCC2)cc1)c1cc(Cl)cc(OCc2ccccc2)c1`, with 22.7 (active); and `Cc1c(Cl)cccc1NC(=O)c1cc(-c2cccc(O)c2)on1`, with 6 (active).

As for `CC1(C)CCN(CCCC(=O)c2ccc(Br)cc2)CC1`, the CRC/CRC0 ratio at 12.5 uM (higher = more inhibition) was 1.1 (active). With `CCc1ccccc1NC(=O)c1cc(-c2ccccc2)on1` the figure was over 1; with `COc1ccccc1C(=O)Nc1ccc(CN2CCCCC2)cc1`, 1.05; with `CN1CCN(CCc2ccc(NC(=O)c3cccc(OCc4ccccc4)c3)cc2)CC1`, 2.05 (active). As to `COc1ccc(Cl)c(C(=O)Nc2ccc(CCN3CCN(C)CC3)cc2)c1`, the CRC/CRC0 ratio at 12.5 uM (higher = more inhibition) was over 1. With `O=C(Nc1ccccc1OCc1ccccc1)c1cc(-c2cccc(O)c2)on1`, the CRC/CRC0 ratio at 12.5 uM (higher = more inhibition) was 1.14 (active). With `O=C(Nc1cc(Cl)ccc1Cl)c1cc(-c2cccc(O)c2)on1` the figure was 4.67 (active); with `CN1CCN(Cc2ccc(NS(=O)(=O)c3cccc(Cl)c3)cc2)CC1`, 1.01.

With `COc1ccc(Cl)c(C(=O)Nc2ccc(CN3CCN(C)CC3)cc2)c1`, the CRC/CRC0 ratio at 12.5 uM (higher = more inhibition) is over 1.

Regarding `O=C(Nc1ccc(Cl)cc1)c1cc(-c2ccccc2)on1`, the CRC/CRC0 ratio at 12.5 uM (higher = more inhibition) is over 1.

Turning to `COc1ccc(Cl)cc1C(=O)Nc1ccc(CN2CCCCC2)cc1`, the CRC/CRC0 ratio at 12.5 uM (higher = more inhibition) was 1.8 (active). As for `COc1ccc(Cl)cc1C(=O)Nc1ccc(N2CCCCC2)cc1`, the CRC/CRC0 ratio at 12.5 uM (higher = more inhibition) was 1.05. Then `COc1ccc(Cl)cc1C(=O)Nc1ccc(CN2CCN(C)CC2)cc1`, with 1.24 (active); and `COc1ccc(NC(=O)c2cc(-c3cccc(O)c3)on2)cc1Cl`, with 3.26 (active); and `COc1ccc(Cl)c(C(=O)Nc2ccc(CN3CCCCC3)cc2)c1`, with over 1. With `CN1CCN(c2ccc(NS(=O)(=O)c3cccc(Cl)c3)cc2)CC1` the figure was 1.05; with `O=C(Nc1ccc(CN2CCCCC2)cc1)c1cc(Cl)ccc1O`, 1.1 (active). As for `CN1CCN(CCc2ccc(NS(=O)(=O)c3ccc(F)c(Cl)c3)cc2)CC1`, the CRC/CRC0 ratio at 12.5 uM (higher = more inhibition) was 1.08.

Take `COc1ccc(Cl)cc1C(=O)Nc1ccc(CCN2CCNCC2)cc1`: the CRC/CRC0 ratio at 12.5 uM (higher = more inhibition) was 1.31 (active). For the compound `O=C(Nc1cccc(Cl)c1Cl)c1cc(-c2cccc(O)c2)on1`, the CRC/CRC0 ratio at 12.5 uM (higher = more inhibition) is 4 (active). As for `COc1ccc(Cl)cc1S(=O)(=O)Nc1ccc(CCN2CCN(C)CC2)cc1`, the CRC/CRC0 ratio at 12.5 uM (higher = more inhibition) was 1.03. On to `COc1ccc(Cl)cc1C(=O)Nc1cccc(CN2CCN(C(=O)OC(C)(C)C)CC2)c1`, for which the CRC/CRC0 ratio at 12.5 uM (higher = more inhibition) was 1.08. With `CN1CCN(c2ccccc2NC(=O)c2ccc(OCc3ccccc3)cc2)CC1` the figure was 1.24 (active). On to `COc1c(Cl)cccc1NC(=O)c1cc(-c2cccc(O)c2)on1`, for which the CRC/CRC0 ratio at 12.5 uM (higher = more inhibition) was 1.82 (active). On to `CN1CCN(c2ccc(Cl)cc2NC(=O)/C=C/c2cccc(F)c2)CC1`, for which the CRC/CRC0 ratio at 12.5 uM (higher = more inhibition) was 1.53 (active). With `O=C(Nc1ccccc1C(F)(F)F)c1cc(-c2ccccc2)on1` the figure was over 1.

For the origin of these results see PubChem BioAssay AID743360 (Molecular Libraries Program, Specialized Chemistry Center, …, 2014).
